# The list is not random: actives were taken first. Their share in the collection is about 2.8%.
# GLS inhibitor – qHTS for Inhibitors of Glutaminase (GLS) | 410,000 compounds, 0.21% hits | Potency, µM (series often up to 45.5 µM), most hits filed as inhibitors | GLS enzymatic activity, qHTS titration | Glutaminase kidney isoform, mitochondrial (Homo sapiens), O94925
#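 hKGA; 45 mM KH2PO4 pH 8.2 + 0.02% Tween-20; cpd via pin tool; 1 mM Gln soln; GluOx/HRP/Amplex Red; RT 30 min; fluor. t0 & final.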
# KCNH2 3.1 block – qHTS for Inhibitors of KCHN2 3.1: Mutant qHTS; U2OS KCNH2 3.1, thallium flux FluxOr; hits give low values; 340,000 compounds, 0.95% hits; activity change, % (tested at about 1.8 µM);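 active means maximum activity change below -70%; inconclusive means maximum activity change from -70% to -50%; inactive means maximum activity change above -50%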;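 further: thallium influx rate constant from kinetic fluorescence after stimulation buffer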
#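 Thallium flux read-out: FluxOr dye with Red40 quencher in HBSS/HEPES, 45 min at RT. Rate constants from kinetic reads were normalized to positive and negative DMSO controls. Cells: U2OS virally expressing the 3.1 isoform.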
# KCNH2 WT inh – qHTS for Inhibitors of KCHN2 3.1: Wildtype qHTS; activity change, % at 1.84 µM; U2OS, BacMam KCNH2, thallium flux FluxOr; hits give low values; Voltage-gated inwardly rectifying potassium channel KCNH2 (Homo sapiens), Q12809; 340,000 compounds, 0.37% hits;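 active means maximum activity change below -70%; inconclusive means maximum activity change between -70% and -50%; inactive means maximum activity change above -50%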
#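 U2OS cells transduced with wild-type KCNH2 virus are loaded with FluxOr dye for 45 min, and thallium flux is measured in kinetic reads before and after stimulation buffer. Rate constants are normalized to DMSO controls.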
# GLP-1R inv ag – qHTS of GLP-1 Receptor Inverse Agonists (Inhibition Mode) | Glucagon-like peptide 1 receptor (Homo sapiens), P43220 | HEK293 GLP-1R CRE-luciferase, luminescence, 24 h; GLP-1R form is constitutively active | Potency, µM (doses to about 38.3 µM), hits mostly inhibitors | 410,000 compounds, 1.6% hits; further: nearly all actives have a fitted effect of over 55% in size
# Target sequence (P43220 whole entry, looked up): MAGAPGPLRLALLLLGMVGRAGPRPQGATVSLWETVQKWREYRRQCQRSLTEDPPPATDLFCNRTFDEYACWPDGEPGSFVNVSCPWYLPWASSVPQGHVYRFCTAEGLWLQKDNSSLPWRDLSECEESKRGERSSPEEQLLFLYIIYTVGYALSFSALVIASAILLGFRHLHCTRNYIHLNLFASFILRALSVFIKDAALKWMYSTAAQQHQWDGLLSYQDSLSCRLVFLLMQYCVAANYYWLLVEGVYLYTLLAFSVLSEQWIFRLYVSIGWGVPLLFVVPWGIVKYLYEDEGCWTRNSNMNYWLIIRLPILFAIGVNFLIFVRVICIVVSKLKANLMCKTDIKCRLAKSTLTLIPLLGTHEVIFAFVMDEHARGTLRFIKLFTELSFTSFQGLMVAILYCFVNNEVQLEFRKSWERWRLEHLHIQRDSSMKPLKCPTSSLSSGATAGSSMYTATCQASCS
#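 Inverse agonism was detected as reduced cAMP-driven luciferase luminescence after 24 h compound treatment. The cells were HEK293 clones expressing constitutively active human GLP-1R with the reporter. Reporter-only and GPR119 cell lines served as counterscreen controls.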
# HEK293 tox – qHTS of GLP-1 Receptor Inverse Agonists: Cytotox Screen | 410,000 compounds, 0.13% hits | Potency, µM (doses to about 38.3 µM), hits mostly inhibitors | HEK293 cAMP-luciferase reporter cells, luminescence, 24 h;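 further: loss of luciferase light is scored as toxicity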
#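 MLSMR compounds, 24 hr on cells at 37 deg C/5% CO2; luminescence after luciferase reagent (12 min RT). Inhibition counted as the undesired cytotoxic outcome.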
# GLP1R ag – qHTS of GLP-1 Receptor Agonists | 380,000 compounds, 0.007% hits | Potency, µM (top dose mostly 45.6 µM), actives largely listed as activators | Glucagon-like peptide 1 receptor (Homo sapiens), P43220 | HEK293 GLP-1R CRE-luciferase, luminescence, 4-6 h; cells express a hypersensitive GLP-1R form
# Numbers stand for hits; n = inactive; u = inconclusive; x = no result given; ! = repeats disagree. Unless noted, the call rests on the fitted dose curve; in most records, active means well fitted curve in the direction sought with a large enough effect; inconclusive means small, poorly fitted or top-dose-only effect, or another doubt; inactive means no such curve, though single readings can be large; an effect the other way counts as inactive or inconclusive.
SMILES,GLS inhibitor,KCNH2 3.1 block,KCNH2 WT inh,GLP-1R inv ag,HEK293 tox,GLP1R ag
CCC1CCc2sc(C(=O)N(C)CC(=O)Nc3cccc(OC)c3)cc2C1 (configuration not stated),n,n,n,u,n,n
Cc1ccc2c(c1)[C@H]1[C@H](CO2)[C@H](c2ccccc2)[C@]2(C)C(=O)Nc3ccc(Br)cc3C(=O)N12,n,n,n,3.2µM,n,n
COc1cc(OC)cc(-c2c(-c3ccc(F)cc3)c3cc(Br)ccc3n2C)c1,n,n,n,7.9µM,n,n
Cc1cc(C)n(-c2nc(NCCO)c3c4c(sc3n2)CCCC4)n1,n,n,n,4.5µM,u,n
COc1ccc(CN2CC(=O)N3[C@H]4c5ccc(OC)cc5OC[C@@H]4[C@H](c4ccccc4)[C@]3(C)C2=O)cc1,n,n,n,u,n,n
COc1cc(Cl)c(C)cc1NC(=O)CSc1sc2c(O)cc(=O)[nH]c2c1C#N,n,n,n,n,n,n
COc1cc(OC)c(OC)cc1CN1CCN(Cc2ccco2)CC1,n,n,n,n,n,n
Clc1ccc(-c2csc(N/N=C/c3cccnc3)n2)c(Cl)c1,n,-112,u,n,n,n
O=C(CSc1nnc(SCc2cccc3ccccc23)s1)N/N=C/c1c[nH]c2ccccc12,n,n,n,5.6µM,n,n
O=C(Nc1cccc(OC(F)(F)F)c1)C1Cc2c(-c3ccccc3Oc3ccccc3)ccnc2O1 (configuration not stated),n,x,x,13µM,n,n
CN(C)S(=O)(=O)c1cccc(-c2nn(-c3ccccc3)cc2/C=C(\C#N)c2nc3ccccc3[nH]2)c1,n,-76,n,n,n,n
CCOc1ccc(OCC)c(NS(=O)(=O)c2ccc(-c3coc(C)n3)cc2)c1,n,x,x,u,n,x
O=C1OC2C(O)C(O)OC2C1O (configuration not stated),n,x,x,x,x,n
CCOC(=O)N1CCC(N2CCCC(C(=O)c3cccc(OC)c3)C2)CC1 (configuration not stated),n,n,n,n,n,n
Cn1c2c(c3ccccc31)CCN(CCCCN1CCN(c3ccccc3)CC1)C2=O,n,-109,-78,u,n,n
O=C(CN1CCN(c2ccc(O)cc2)CC1)N1CCc2ccccc21,8.91µM,n,n,u,n,n
CC(=O)c1ccc(NC(=O)CN2C(=O)CCc3ccccc32)cc1,n,x,x,n,n,x
COc1ccc(CCn2c(=O)c3cccnc3n(CC(=O)Nc3ccc(C)c(F)c3)c2=O)cc1OC,n,x,x,n,n,x
COc1ccccc1Nc1nc(N)nc(CN2CCN(Cc3ccccc3)CC2)n1,n,-77,n,n,u,n
CC1=NN(c2ccc(Cl)c(C(=O)O)c2)C(=O)C1,12.6µM,x,n,n,n,n
CC(=O)c1ccc(N2CCN(C(=O)Nc3ccc(F)cc3F)CC2)cc1,n,n,n,n,n,n
Cc1cccc(Nc2nc(N)nc(CN3CCN(Cc4ccc5c(c4)OCO5)CC3)n2)c1,n,-110,n,n,n,n
CC1CCN(c2csc3ccc(F)cc3c2=O)CC1,n,x,x,n,n,x
CN(C)Cc1c(C(=O)N/N=C/c2cccc(OCc3ccc(F)cc3)c2)nnn1-c1nonc1N,n,n,n,n,n,n
CCNc1nc(C23CC4CC(CC(C4)C2)C3)cs1,n,n,n,2.82µM,n,n
SMILES,GLS inhibitor,KCNH2 3.1 block,KCNH2 WT inh,GLP-1R inv ag,HEK293 tox,GLP1R ag
CC(C)CCNC(=O)C(c1ccc(O)cc1)N(Cc1cccs1)C(=O)C1COc2ccccc2O1 (configuration not stated),n,n,n,11µM,u,n
O=C(Nc1cnn(Cc2ccc(F)cc2)c1)c1cnccn1,n,n,n,n,n,n
CSc1nccc(Nc2ccccc2)c1C#N,n,n,n,n,n,n
Cc1c(Cl)cccc1NC(=O)CSc1nc(=O)n(Cc2ccccn2)c2c1CCC2,n,x,x,n,n,x
COc1cc(OC)cc(-c2nc3nc(C)c(CCC(=O)Nc4cc(C)cc(C)c4)c(C)n3n2)c1,n,x,x,n,n,n
Cc1c2cnn(CC(=O)NCCc3ccccc3)c(=O)c2c(C)n1Cc1ccccc1Cl,n,x,x,n,n,x
O=C(CNC(=O)c1ccc(Cl)cc1Cl)OCN1C(=O)c2ccccc2C1=O,n,n,n,n,n,n
CCCCOc1ccc(CSC2=NCCN2)cc1[N+](=O)[O-],n,u,n,10µM,u,n
OCCN1CCN(CCC=C2c3ccccc3Sc3ccc(Cl)cc32)CC1,n,x,x,x,x,n
CC1CCCCN1S(=O)(=O)c1ccc(C(=O)Nc2sccc2C(N)=O)cc1 (configuration not stated),n,-96,n,n,n,n
Cc1ccccc1-c1cc(C(=O)NCc2ccc(OC(F)(F)F)cc2)n(CC2CC(c3cccnc3)=NO2)n1 (configuration not stated),n,n,n,22.4µM,n,n
CCOc1ccc(N=C(C)Nc2ccc(OCC)cc2)cc1,n,x,x,x,x,n
CCC(=O)Nc1nonc1-c1nc2ccccc2n1Cc1cccc2ccccc12,n,-85,n,u,u,n
CC(Cc1cccs1)NC(=O)Nc1ccc(F)cc1 (configuration not stated),n,n,n,u,n,n
COc1cc(/C=N/NC(=O)CCc2ccccc2)ccc1O,n,n,n,n,n,n
N=c1oc2c3c4c(cc2cc1C(=O)Nc1ccccc1)CCCN4CCC3,n,-85,-223,u,n,n
COc1ccccc1CN(C)C(=O)C(NC(=O)Cc1cccc2ccccc12)C(C)C (configuration not stated),n,n,n,10µM,u,n
CC(C)(C)OC(=O)CNC(=O)c1[nH]cnc1C(=O)NC(c1ccccc1)c1ccccc1,n,n,n,u,u,n
Cc1cc(N2CCOCC2)nc2ccc(NC(=O)C3CCC(C)CC3)cc12 (configuration not stated),n,-106.7,n,u,n,n
COc1ccccc1N(C)S(=O)(=O)c1ccc(Cl)c(C(=O)OCc2c(C)noc2C)c1,n,n,n,10µM,n,n
CCNC(=O)O/N=C1\CCCCC1c1ccc([N+](=O)[O-])cc1[N+](=O)[O-] (configuration not stated),n,n,n,n,n,n
COc1cccc(CC(O)CC2c3c(cc4c(c3OC)OCO4)CCN2C)c1 (configuration not stated),n,-70.7,n,u,u,n
CCN1C(=O)C(=CC=CN(C)c2ccccc2)SC1=S,n,n,-72,n,n,n
